Hits are enriched below; roughly 7.4% of the tested compounds scored in any of these assays.
SMN2 splice enh: enhancers of SMN2 splice variant expression; HEK293 SMN2-luciferase splicing reporter, luminescence, 30-36 h; Potency, µM (doses to about 46.1 µM), without a hit: at the highest dose activity change, positive = activation, actives largely listed as activators; actives 2.8% (n = 210,000); AID 1458; further: % of control where 0% means no effect; nearly all actives have a fitted effect of over 55% in size
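qHTS luciferase splicing reporter: luminescence rises when SMN2 exon 7 is included in transfected HEK293 cells. Compound exposure lasted 30-36 h at 37C, with 4.5 mM final sodium butyrate as control, followed by a ONE-Glo read.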
Rab9 prom act: activates the Rab9 promoter; actives 2.8% (n = 320,000); Potency, µM (series often up to 9.22 µM), for the others: top-dose activation, negative = inhibition, most hits filed as activators; Huh7 Rab9 promoter-luciferase reporter, luminescence, 24 h; further: % of control where 0% means no effect; nearly all actives have a fitted effect of over 60% in size
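Promoter activation is measured as luciferase luminescence in Huh7 cells stably transfected with a Rab9 promoter–luciferase construct, following 24 h compound exposure at 37 °C and 10 min reagent incubation at ambient temperature.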
NPC1 prom act: activators of NPC1 promoter | AID 485313 | Potency, µM (titrated, usually from 9.22 µM), for the others: at the highest dose activation, most hits filed as activators | actives 2.4% (n = 320,000) | Huh7 NPC1 promoter luciferase reporter, 24 h; further: % of control where 0% means no effect; nearly all actives have a fitted effect of over 60% in size
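Stably transfected Huh7 (NPC1 promoter→luciferase), 1500 cells/well in Opti-MEM + 10% FBS, 2 h settle, then compound 24 h at 37 °C. Luminescence after 10 min with Amplite reagent.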
FLuc counter: counter-screen for miR-21 project: firefly luciferase inhibitors or activators; Potency, µM (doses to about 57.5 µM), for inactives: at the top dose activity change, negative = inhibition, usual class: inhibitors; purified FLuc, Km substrates, luminescence inhibition; actives 6.9% (n = 360,000);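 further: plate controls were vehicle for no effect and reference inhibitor for full effect; nearly all actives have a fitted effect of over 55% in size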
Target sequence (P08659 whole entry, looked up): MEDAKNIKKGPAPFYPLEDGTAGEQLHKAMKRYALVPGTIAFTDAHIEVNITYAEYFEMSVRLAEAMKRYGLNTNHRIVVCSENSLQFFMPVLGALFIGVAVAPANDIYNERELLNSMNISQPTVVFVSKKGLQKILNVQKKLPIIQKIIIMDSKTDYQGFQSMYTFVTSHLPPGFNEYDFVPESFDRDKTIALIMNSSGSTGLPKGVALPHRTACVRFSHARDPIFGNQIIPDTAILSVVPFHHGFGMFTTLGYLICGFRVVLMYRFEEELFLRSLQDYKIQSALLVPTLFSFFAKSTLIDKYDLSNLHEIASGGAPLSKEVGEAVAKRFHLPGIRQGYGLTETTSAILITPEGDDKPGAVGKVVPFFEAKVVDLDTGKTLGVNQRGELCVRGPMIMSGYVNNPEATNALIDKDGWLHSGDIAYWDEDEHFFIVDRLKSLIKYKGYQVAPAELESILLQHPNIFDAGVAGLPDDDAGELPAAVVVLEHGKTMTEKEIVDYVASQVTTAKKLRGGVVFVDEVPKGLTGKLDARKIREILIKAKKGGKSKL
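Purified P. pyralis luciferase (10nM final) with 10uM D-luciferin and 10uM ATP (Km levels) in 50mM Tris acetate pH 7.5, 10mM Mg acetate, 0.01% Tween-20, 0.05% BSA; qHTS 6-point titration, ~60 µM downward; luminescence read.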
ELG1 genotox: genotoxicity induction in ELG1-luciferase HEK293T cells | HEK293T ELG1-luciferase reporter, luminescence, 16 h | Potency, µM (top dose mostly 46 µM), for the others: at the top dose activity change, positive = activation, usual class: activators | AID 504466 | actives 1.3% (n = 330,000); further: % of control where 0% means no effect; nearly all actives have a fitted effect of over 60% in size
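16 hr compound incubation (37 °C, 5% CO2) of HEK293T cells carrying luciferase-tagged ELG1; luciferase then measured by ONE-Glo luminescence after 30 min at RT.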
* hit, by the source's call; ? = inconclusive; · = not tested or not shown; [ ] = dose if it differs, or a comment. The call rests on the fitted dose curve; in most records, active means well fitted curve in the direction sought with a large enough effect; inconclusive means small, poorly fitted or top-dose-only effect, or another doubt; inactive means no such curve, though single readings can be large; an effect the other way counts as inactive or inconclusive. Potency means the concentration at half of the fitted maximal effect.

SMILES	SMN2 splice enh	Rab9 prom act	NPC1 prom act	FLuc counter	ELG1 genotox
COc1ccc(-c2cn3cccnc3n2)cc1F	15.8µM*	?	?	8.49µM*	?
O=C(Nc1ccc(F)cc1)c1ccc2nc[nH]c2c1	?	18.3%	26.5%	?	5.2%
O=C(NCCc1ccccc1)c1ccc2nc(-c3ccco3)c(-c3ccco3)nc2c1	-2.4%	7.4%	0.3%	21.3µM*	-4.0%
Cc1c(NC(=S)NC(=O)c2sc3ccccc3c2Cl)cccc1C(=O)O	3.98µM*	?	?	0.757µM*	?
COC(=O)C1CCN(C(=O)/C=C/c2ccccc2)CC1	14.1µM*	1µM*	1.41µM*	?	13.5%
Cc1ccc(C(=O)c2cc3ccccc3o2)cc1C	?	3.55µM*	2.24µM*	4.78µM*	16.4µM*
C=CCOC(=O)NC(c1ccc(F)c(F)c1)C(C(C)=O)C(=O)OC (stereo not drawn)	-4.6%	·	·	·	·
COc1ccc2nc(/C(C#N)=C\c3ccc(C(=O)O)cc3)[nH]c2c1	·	0.9%	-2.4%	23.9µM*	2.3%
Cc1ccc(-c2cc3nc(-c4ccccc4)cc(C(F)(F)F)n3n2)cc1	10.1%	·	·	-11.0%	·
CCOC(=O)Cc1csc(NC(=O)c2ccc3ncsc3c2)n1	·	23.7%	-22.7%	15.1µM*	3.0%
Nc1ccc(Nc2nc(-c3ccncc3)cs2)cc1	-3.4%	?	?	4.78µM*	?
CCOC(=O)/C(C#N)=C/c1ccc(N2CCN(C)CC2)cc1	5.3%	1.1%	-2.4%	26.9µM*	-1.5%
O=C(Nc1ccccc1)O/N=C/c1ccccc1Cl	0.1%	-2.9%	5.7%	?	15.4%
CCc1ccccc1Nc1nc(N)nc(CSc2nnnn2C)n1	20.6%	21.2%	-1.4%	1.5%	9.9%
O=C1N=C(N2CCOCC2)S/C1=C/c1cccs1	5.8%	-2.1%	1.9%	?	4.9%
COc1ccc(OC)c(S(=O)(=O)N2CC=C(c3c(C)n(CC(=O)N4CCCC4)c4ccccc34)CC2)c1	-14.1%	·	·	-1.7%	·
O=C(c1ccc(-c2ccccc2Cl)o1)N1CCN(S(=O)(=O)c2cccs2)CC1	·	?	?	10.7µM*	0.2%
COCC(=O)n1nc(-c2ccc(C)cc2)nc1NCc1ccc(F)cc1	?	23.5%	15.8%	-17.6%	18.1%
Cc1cc2nc(-c3cccnc3SCC(=O)NC(C)C)[nH]c2cc1C	11.2µM*	2.24µM*	2.82µM*	2.69µM*	23.1µM*
CCS(=O)(=O)N1Cc2ccccc2CC1C(=O)Nc1nc2ccccc2[nH]1 (stereo not drawn)	?	20.1%	23.5%	15.1µM*	?
Cc1ccc(/C=N/NC(=O)c2ccc(Br)o2)s1	15.8µM*	?	?	?	?
Cc1cc(NC(=O)c2ccccc2Cl)ccc1NC(=O)c1ccccc1Cl	·	17.0%	17.0%	12µM*	-0.8%
O=C(COc1ccc2ccccc2c1)Nc1nc2ccccc2[nH]1	-19.3%	0.6%	2.2%	-3.1%	14.0%
O=C(CSc1ccccn1)Nc1ccc2c(c1)C(=O)c1ccccc1C2=O	10µM*	3.98µM*	2.82µM*	?	16.4µM*
O=C(O)Cc1sc(Nc2ccccc2)nc1-c1cccs1	·	27.1%	?	12µM*	?
SMILES	SMN2 splice enh	Rab9 prom act	NPC1 prom act	FLuc counter	ELG1 genotox
COc1ccc(NC(=O)c2sc(=S)[nH]c2N)cc1	?	21.1%	1.7%	16.9µM*	11.3%
O=c1oc(-c2ccccc2[N+](=O)[O-])nc2ccccc12	33.2%	-0.7%	-0.2%	4.2%	-3.7%
CN(C)/N=C/c1ccc(OS(=O)(=O)c2ccccc2)cc1	·	2.82µM*	3.55µM*	21.3µM*	8.2µM*
CN(C)S(=O)(=O)c1cc(NC(=O)COC(=O)/C=C/c2ccco2)ccc1Cl	·	-1.6%	-1.0%	?	4.0%
COc1cc(NC(=O)c2noc3c2CCC3)c(OC)cc1Cl	?	-0.1%	6.6%	6.8%	5.6%
O=C(CSc1nnc(SCc2ccc(Cl)cc2)s1)N/N=C/c1ccc(C(=O)O)cc1	·	0.1%	9.8%	1.35µM*	1.7%
COc1nc(-c2ccccc2)ccc1-c1noc(-c2ccc(F)cc2)n1	12.2%	11.0%	0.0%	3.6%	-1.1%
CCOC(=O)/C(C#N)=C\c1ccc(OC)c(OC)c1	3.0%	-17.2%	-9.5%	-7.2%	0.0%
CC1=CC2C(C)(C)CC(=O)C[C@]2(C)CC1COc1ccc2c(c1)CC(=O)C=C2 (stereo partly drawn)	1.7%	·	·	·	·
COc1nc2ccccc2cc1-c1noc(-c2cccnc2)n1	-7.2%	2.4%	9.4%	1.1%	-3.9%
Cn1c(C(=O)NCc2cccs2)cc2oc3ccccc3c21	4.47µM*	?	1.4%	13.5µM*	-2.3%
O=C(Nc1ccccc1C(=O)N1CCOCC1)c1noc2c1CCCC2	9.4%	-3.4%	2.9%	-0.1%	0.0%
CC(C)(C)c1nnc(NC(=S)Nc2ccccc2)s1	12.6µM*	3.16µM*	3.55µM*	9.53µM*	?
CCS(=O)(=O)N1Cc2ccccc2CC1C(=O)Nc1nc2ccccc2s1 (stereo not drawn)	-46.7%	10.0%	0.9%	5.36µM*	2.31µM*
C=C1c2ccccc2NC(=O)N1c1ccc(OC)cc1	·	-0.3%	-4.6%	2.8%	8.5%
Cc1cccn2cc(-c3ccc4c(c3)NC(=O)CO4)nc12	·	?	25.3%	10.7µM*	11.4%
NC(N)=NC(N)=Nc1ccccc1 (tested in a mixture with another compound)	-2.4%[9.22 µM]	·	·	·	·
Cc1ccc(SCc2cn3ccccc3n2)cc1	·	1.58µM*	1.26µM*	5.36µM*	5.17µM*
Cc1ccc2oc(=O)c3cc(C(=O)Nc4ccc(F)cc4F)sc3c2c1	-3.0%	·	·	-0.1%	·
CC(C)c1ccccc1NC(=O)Cn1c(/C=C/c2ccccc2)nc2ccccc21	·	9.8%	-2.7%	21.3µM*	?
CCOc1ccc(NCC(=O)N/N=C/C=C/c2ccccc2)cc1	-3.8%	-3.1%	2.3%	13.5µM*	2.9%
Cc1nc2oc(C(=O)c3ccc(Br)cc3)c(N)c2c2c1COC(C)(C)C2	·	6.4%	-0.1%	-4.0%	1.4%
COc1ccccc1C(=O)Nc1nnc2n1CCS2	·	·	·	-5.8%	·
Cc1oc(-c2cccc(C(F)(F)F)c2)nc1CN1CCOCC1	·	?	13.0%	26.9µM*	?
CCCN(CC(=O)Nc1ccccc1C)C(=O)c1ccc2c(c1)S(=O)(=O)N=C1CCCCCN12	·	7.4%	-2.2%	-0.7%	1.2%
SMILES	SMN2 splice enh	Rab9 prom act	NPC1 prom act	FLuc counter	ELG1 genotox
COc1cc2cc(C(=O)N/N=C/c3ccccc3Cl)[nH]c2cc1OC	·	-3.2%	-4.5%	16.9µM*	-4.9%
Cc1ccc(NC(=O)C(=O)NCCc2sc(-c3ccc(Cl)cc3)nc2C)cc1C	·	·	·	-7.1%	·
C=CCn1c(C)cc(C(=O)CSc2ccc(NC(C)=O)cc2)c1C	-51.5%	0.316µM*	0.501µM*	16.9µM*	?
CCOC(=O)C1(CCc2ccccc2)CCN(C2Cc3ccccc3C2)CC1	·	?	?	15.1µM*	-20.6%
O=C(CCCCn1c(=O)c2ccccc2n(Cc2ccccc2F)c1=O)NCc1ccccc1Cl	-10.7%	·	·	1.1%	·
O=C(Nc1ccc(F)cc1F)C1CCN(c2ncccn2)CC1	-3.5%	·	·	0.3%	·

From PubChem
